Hits are enriched below; roughly 1.8% of the tested compounds scored in any of these assays.
NPR1 activator – GC-A (human) enzyme activation. P16066. HEK293 GC-A cells, cGMP TR-FRET, EC30 ANP; 0% at EC30 ANP, 100% saturating ANP. activation, % at 10 µM. actives 0.14% (n = 370,000); in the data active = activation above about 40%
Myeloid diff 2 – compounds promoting myeloid differentiation; ER-HoxA9 myeloid progenitors, lysozyme-GFP differentiation, flow cytometry; calls only at 10 µM; actives 1% (n = 360,000);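 active = normalized GFP-positive differentiation at or above the plate's own cutoff, the solvent-only control mean plus 3 SD; inconclusive = no clear call, values can overlap the other calls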;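 also: cells exposed to compound for four days before flow analysis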
GC-B act – GC-B (human) receptor activation; P20594; HEK293-GC-B cells, CNP EC30, cGMP TR-FRET; 0% at EC30 CNP, 100% saturating CNP; activation, % at 10 µM; actives 0.11% (n = 370,000);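 active = activation at 10 µM reaching about 35% in either raw or pattern-adjusted values, limit read from the data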
Target sequence (P20594 whole entry, looked up): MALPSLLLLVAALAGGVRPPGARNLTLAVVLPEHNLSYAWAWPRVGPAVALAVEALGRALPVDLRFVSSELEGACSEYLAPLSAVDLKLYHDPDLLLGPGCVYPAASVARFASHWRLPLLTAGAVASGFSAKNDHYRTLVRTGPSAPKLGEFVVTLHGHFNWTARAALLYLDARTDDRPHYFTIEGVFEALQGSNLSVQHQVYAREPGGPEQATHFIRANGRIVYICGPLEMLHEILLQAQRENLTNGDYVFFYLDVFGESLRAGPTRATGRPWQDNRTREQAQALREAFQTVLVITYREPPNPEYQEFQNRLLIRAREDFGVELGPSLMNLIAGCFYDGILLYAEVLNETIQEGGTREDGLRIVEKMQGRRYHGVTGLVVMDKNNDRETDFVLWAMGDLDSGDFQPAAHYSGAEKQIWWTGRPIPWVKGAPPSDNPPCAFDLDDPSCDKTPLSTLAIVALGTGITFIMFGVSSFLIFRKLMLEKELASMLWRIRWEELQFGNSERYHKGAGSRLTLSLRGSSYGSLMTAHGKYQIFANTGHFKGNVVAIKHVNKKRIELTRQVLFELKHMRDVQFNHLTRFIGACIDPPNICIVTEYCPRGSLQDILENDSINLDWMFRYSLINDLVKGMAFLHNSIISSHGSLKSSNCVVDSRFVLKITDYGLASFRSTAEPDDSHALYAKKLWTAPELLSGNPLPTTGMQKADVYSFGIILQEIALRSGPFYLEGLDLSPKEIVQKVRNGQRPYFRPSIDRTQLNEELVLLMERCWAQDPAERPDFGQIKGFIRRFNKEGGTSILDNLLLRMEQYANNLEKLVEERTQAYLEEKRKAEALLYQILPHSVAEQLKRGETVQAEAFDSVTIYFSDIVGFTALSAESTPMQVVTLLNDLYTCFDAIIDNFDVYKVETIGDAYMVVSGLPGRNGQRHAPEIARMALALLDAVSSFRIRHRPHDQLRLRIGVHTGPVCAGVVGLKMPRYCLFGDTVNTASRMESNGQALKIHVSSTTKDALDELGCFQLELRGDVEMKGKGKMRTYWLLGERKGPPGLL
Granule exo inh – lytic granule exocytosis inhibition; TALL-104 LAMP-1 surface exposure, flow cytometry; cells stimulated with thapsigargin and PMA; inhibition, % at 10 µM; actives 0.66% (n = 360,000); AID 651702;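 active = inhibition above about 55%, limit read from the data; inconclusive = no clear call, values can overlap the other calls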
* hit, by the source's call; i = inactive; u = inconclusive; x = no result shown; + = active, no number.

SMILES	NPR1 activator	Myeloid diff 2	GC-B act	Granule exo inh
O=C1COc2ccc(C(=O)c3ccccc3C(=O)NCc3ccco3)cc2N1	-8	i	-6	1
CCOc1cc(N2CCOCC2)c(OCC)cc1NC(=O)Cn1[nH]c(=O)c2ccccc2c1=O	26	i	36*	2
O=C(NCc1ccccc1Br)c1cccs1	2	+	-1	6
CCOC(=O)CSc1nc(-c2ccc3c(c2)OCO3)ccc1C#N	24	i	22	-3
N#Cc1c(-c2ccc(Cl)cc2)ccn2nc(CCC(=O)O)nc12	0	i	-4	0
NNC(=O)c1ccc(COc2ccc([N+](=O)[O-])cc2)o1	-2	i	0	2
CN(C)/N=C/C=C1\CCC/C(=C\c2ccc(F)c(F)c2)C1=O	16	u	3	90*
CN(Cc1ccccc1)S(=O)(=O)c1cccc(C(=O)OCc2cccc(C(F)(F)F)c2)c1	-5	x	8	x
Cc1cc2nc3s/c(=C/c4ccc(-c5ccccc5C(=O)O)o4)c(=O)n3c2cc1C	11	+	0	23
CCN(CC)C(=O)CSc1nnc(COc2ccc(OC)cc2)n1N	-3	i	1	4
COc1ccc(C[N+]2=C(N)NC3=C(C)Cn4c(=O)n(-c5ccccc5)c(=O)n4C3C2)c(OC)c1 (centres undefined)	-10	x	1	x
COc1ccc(N(CC(=O)Nc2nc3ccc(C)cc3s2)S(=O)(=O)c2c(C)nn(C)c2C)cc1	15	+	-9	-1
CCOc1cc(NS(=O)(=O)c2ccc(OC)cc2)c(OCC)cc1NC(=O)c1ccco1	-3	+	6	0
CCOC(=O)CCCSc1nc(-c2ccc3c(c2)OCO3)cc(C(F)(F)F)c1C#N	51*	i	11	-5
C=CCNc1nc(-c2cccs2)c(CC(=O)O)s1	2	i	-4	-2
CCOc1ccc(-n2c(COc3ccccc3)nnc2SCC(=O)Nc2ccc(OCc3ccccc3)cc2)cc1	0	x	10	x
COc1cccc(N=CC2=C(O)CC(C)(C)CC2=O)c1	0	i	4	-2
COc1ccccc1CCn1cnc(-c2cccc(F)c2)c1CC(C)C	-6	x	1	x
N#CCC(=O)Nc1ccc(C(=O)OC(C(=O)Nc2ccc([N+](=O)[O-])cc2Br)c2ccccc2)cc1 (centres undefined)	-9	i	-2	-6
Cc1ccc(NC(=O)[C@@H]2CCCN2S(=O)(=O)c2cccc3cccnc23)c(C)c1	2	x	-1	x
O=C(CCN1CCCCCC1)c1ccccc1	71*	i	-1	-4
O=C(Nn1c(COc2ccccc2)nc2ccccc2c1=O)C(Cl)(Cl)Cl	3	i	0	79*
O=C(COC(=O)c1cccc(S(=O)(=O)N2CCCC2)c1)Nc1ccc(Cl)cc1	0	i	97*	-1
Cc1csc(CNc2ncnc3ccc(-c4ccoc4)cc23)c1	36	i	37*	11
COC(=O)C1=C(C)N(Cc2cccc(C(F)(F)F)c2)C(=NCc2ccc3c(c2)OCO3)NC1c1ccc(F)cc1 (centres undefined)	-21	x	-18	x
SMILES	NPR1 activator	Myeloid diff 2	GC-B act	Granule exo inh
CC(C)OC(=O)C(C(=O)C(F)(F)F)c1cc(NS(=O)(=O)c2ccc3ccccc3c2)c2ccccc2c1O (centres undefined)	x	+	x	26
Cc1sc(NC(=O)c2ccco2)c(C(c2cccnc2)N2CCN(c3ccc(F)cc3)CC2)c1C (centres undefined)	-10	+	-2	0
O=S(=O)(NCCN1CCOCC1)c1ccc(Oc2ccccc2Cl)cc1	0	+	-5	14
O=C(CCl)Nc1ccccc1Sc1ccc(Cl)cc1	45*	i	-3	-1
O=C1CSc2ccc(C(=O)Nc3cccc(S(=O)(=O)Nc4ccc(Br)cc4)c3)cc2N1	-7	i	-2	63*
CCC(C)NC(=O)CN1C(=O)C2CCCCN2C(=O)c2ccccc21 (centres undefined)	4	x	1	x
COc1ccc(-c2cc(=O)oc3c(C)c(OC(C)C(=O)Nc4ccc(CN5CCOCC5)cc4)ccc23)cc1 (centres undefined)	-1	+	0	14
CC1=C/C(=N\OS(=O)(=O)c2ccccc2)C(C)=CC1=O	x	u	x	99*
C#Cc1cccc(Nc2nc(NCc3ccccc3OC)nc3ccsc23)c1	3	i	7	11
COc1ccc(C2C(C(=O)Nc3ccc(Cl)c(Cl)c3)CCC(=O)N2c2ccc(OC)cc2)cc1 (centres undefined)	-1	x	-1	x
CC(=O)Nc1nonc1NC(=O)CSc1nc2ccccc2o1	0	+	3	-1
CCOC(=O)[C@@]12CN(C(=O)OC(C)(C)C)CC=C1N(Cc1ccc(OC)cc1)C(=O)[C@H]2CC(=O)NCc1ccc(C)o1	-2	x	3	x
COc1ccccc1NC1=C(NC(C)=O)C(=O)c2ccccc2C1=O	-4	i	0	90*
Cc1ccc2c(c1)c(C)cc[n+]2Cc1ccccc1	-1	+	1	0
COc1cccc(NC(=S)/C(=C(\[O-])c2ccc(C)c([N+](=O)[O-])c2)[n+]2ccccc2)c1	1	+	3	6
COC(=O)C1CN(CCO)CCS(=O)(=O)N1Cc1cn(Cc2cccc(Cl)c2)nn1 (centres undefined)	-1	x	2	x
C=CC[C@H]1c2ccccc2[C@H]2N3N=Cc4ccccc4[C@H]3[C@H](CCc3ccccc3)C(=O)N2N1C(=O)c1ccccc1	-4	x	4	x
CN1c2cccc3cccc(c23)N(C)C1(C)C	0	u	-13	-1
C[C@@H](CO)N(CCc1cn(Cc2ccccc2)nn1)S(=O)(=O)c1ccccc1Br	4	x	0	x
CC(C)Cn1c2nc3ccccc3nc2c2c(=O)n(CCN3CCOCC3)cnc21	8	+	8	2
Cc1cc2c(OCC(CNC(C)(C)C)OC(=O)c3ccccc3)cccc2[nH]1 (centres undefined)	-13	x	-9	x
CCn1cc(CN2CCC(C(=O)Nc3cccc(-c4cccc(F)c4)c3)CC2)cn1	-1	i	3	6
Cn1nc([N+](=O)[O-])c(C(C#N)c2nc3ccccc3n2C)c(Cl)c1=O (centres undefined)	1	i	3	71*
C#CCOCCOCCOCCNc1nc(N2CCN(C(=O)CCCCCCCCCCNC(=O)Cn3cc(CCCCCN)nn3)CC2)nc(N2CCN(C(=O)CCCCCCCCCCNC(=O)[C@@H](CCSC)n3cc(CCO)nn3)CC2)n1	x	i	x	65*
COc1cccc(N2CCN(C(=O)COc3cc(=O)n(C)c4ccccc34)CC2)c1	-8	x	2	x
NC(=O)CCCn1c(C(=O)c2cc(Cl)c(N)c(Cl)c2)c2ccc(C(F)(F)F)cc2[n+]1[O-]	-2	i	84*	-3
CCN(CC)CCn1c(=N)n(CCO)c2ccccc21	0	i	10	-2
CC(C)(C)OC(=O)NCCCC[C@@H](C(=O)N1CCN(C(=O)OC(C)(C)C)CC1)n1cc(CCC(=O)O)nn1	3	i	2	-3
COc1ccccc1CNC(=O)NC1CCN(CC(=O)Nc2ccc3c(c2)OCCO3)CC1	-4	x	0	x
O=C(NC1CCCCN(Cc2cccc(Cl)c2)C1=O)c1ccc(COc2ccccc2)cc1 (centres undefined)	7	x	8	x

Screening results as filed in PubChem BioAssay.
